Experimental data published in PubChem BioAssay (NCATS).
Inconclusive results are not listed. Active and inactive are the calls of the source. Calls follow the shape of the dose curve; as a rule, active = well fitted inhibition curve with a large enough effect; inconclusive = small, poorly fitted or top-dose-only effect; inactive = no such curve, though single readings can be large or run the other way.

Test system: Zika virus NS2B-NS3 protease (linked construct)
Experiment: Primary screen NINDS Rhodamine qHTS for Zika virus inhibitors (AID 1347160); also: nearly all actives have a fitted effect of over 55% in size
Conditions: purified NS2B-NS3 protease, Rhodamine110 substrate fluorescence; series mostly up to 33.1 µM; activity change, negative = inhibition: at the top concentration
How it was run: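 Kinetic fluorescence (Ex 480 nm, Em 540 nm) over 15 min with 1.5 microM Rhodamine110 peptide and 25 nM linked protease.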
% is scaled to controls: 0 for no effect and ±100 for the full control effect; potency is read from the fitted curve at half-maximal effect.

SMILES	activity change, negative = inhibition	outcome	Potency
C=C1C(=O)OC2CC(COC(=O)C(C)C)=C(C(C)CCCOC(C)=O)[C@@H](OC(C)=O)C12 (stereo partly drawn)	15.3% (inactive)	–	–
CCC(C)/C=C(C)/C=C/C1=CC2=C(Cl)C(=O)C(C)(OC(C)=O)C(=O)C2=CN1C(CCCN=C(N)N)C(=O)O (stereo not drawn)	-16.4% (inactive)	–	–
O=C(Nc1cc(-c2ccccc2)nn1-c1ccccc1F)c1ccc([N+](=O)[O-])cc1	15% [at 57.1 µM] (inactive)	–	–
N=C(N)c1ccc2nc(-c3cc(CC(=O)NC(CC(=O)O)C(=O)O)cc(-c4cc(S(N)(=O)=O)ccc4O)c3O)[nH]c2c1 (stereo not drawn)	-10.2% [at 57.1 µM] (inactive)	–	–
CC(=O)O[C@@H]1C=C2[C@H](CC[C@@]3(C)[C@@]2(O)CC[C@H]2Cc4c([nH]c5ccccc45)[C@@]23C)O[C@@H]1C(C)(C)O	-11.2% (inactive)	–	–
CC1CC(=O)[C@]2(O)C(C(=O)OCCc3ccc(O)c(O)c3)=CO[C@@H](O[C@@H]3O[C@H](CO)[C@@H](O)[C@H](O)[C@H]3O)[C@H]12 (stereo partly drawn)	21.5% (inactive)	–	–
CCCc1[nH]nc2c1C(c1cc(Cl)cc(Cl)c1O)C(C#N)=C(N)O2 (stereo not drawn)	6.09% [at 57.1 µM] (inactive)	–	–
C=C1C(=O)OC[C@H]2C(C(=O)O)=CC3CC(C)(C)C[C@@]132 (stereo partly drawn)	–	inactive	–
CC1(C)C2CC[C@]3(C)C(C(=O)C=C4[C@H]5C[C@@](C)(C(=O)O)CC[C@]5(C)CC[C@]43C)[C@@]2(C)CC[C@@H]1O (stereo partly drawn)	-2.83% (inactive)	–	–
CC1CC(=O)[C@]2(O)C(C(=O)OCCc3ccc(O)cc3)=CO[C@@H](O[C@@H]3O[C@H](CO)[C@@H](O)[C@H](O)[C@H]3O)[C@H]12 (stereo partly drawn)	–	inactive [at 33.1 µM]	–
COC(=O)[C@]1(Cc2ccc(O)c(CC=C(C)C)c2)OC(=O)C(O)=C1c1ccc(O)cc1	–	inactive [at 33.1 µM]	–
Cc1nnc(-c2ccc3occ(-c4ccc(S(C)=O)cc4)c3c2)o1 (stereo not drawn)	10.9% [at 57.1 µM] (inactive)	–	–
CC(=O)c1c(C)cccc1O[C@@H]1O[C@H](CO)[C@@H](O)[C@H](O)[C@H]1O	-14.3% (inactive)	–	–
C/C=C/C=C/C1=C2C(=O)C3(C)C4C(C(=O)CC(O)/C=C/C)=C(O1)C1(C)C2C2(C)OC1(O)C4(C)OC23O (stereo not drawn)	–	inactive [at 33.1 µM]	–
C=C(C)[C@@H]1CC[C@]2(CO)CC[C@]3(C)[C@H](CC[C@@H]4[C@@]5(C)CC[C@H](O)C(C)(C)[C@@H]5CC[C@]43C)[C@@H]12	-10.8% (inactive)	–	–
COc1c(C)c(OCC=C(C)C)cc2c1COC2=O	-9.88% [at 57.1 µM] (inactive)	–	–
C[C@@H]1CC[C@]2(C(=O)O)CC[C@]3(C)C(=CCC4[C@@]5(C)C[C@@H](O)[C@H](O)[C@@](C)(CO)C5CC[C@]43C)C2[C@H]1C (stereo partly drawn)	-13.8% (inactive)	–	–
COc1ccc(-n2c(=O)[nH]c3cc(C(=O)NCc4ccc(Cl)cc4)sc3c2=O)nc1OC	4.82% [at 57.1 µM] (inactive)	–	–
CC(=O)O[C@@H]1[C@H](O[C@@H]2OC[C@](O)(CO)[C@H]2O)[C@@H](O[C@@H]2O[C@@H](C)[C@H](O)[C@@H](O[C@@H]3O[C@H](CO)[C@@H](O)[C@H](O)[C@H]3O)[C@H]2O)[C@H](OC(=O)[C@]23CCC(C)(C)C[C@H]2C2=CCC4[C@@]5(C)C[C@H](O)[C@H](O[C@@H]6O[C@H](C(=O)O)[C@@H](O)[C@H](O)[C@H]6O)[C@@](C)(C(=O)O)C5CC[C@@]4(C)[C@]2(C)CC3)O[C@@H]1C (stereo partly drawn)	10.6% [at 10.7 µM] (inactive)	–	–
CC1=C[C@H]2[C@@H](CC1=O)[C@H](C)C[C@H](O)[C@H]2C(C)C	-11.5% [at 57.1 µM] (inactive)	–	–
N#Cc1cccc(-c2c[nH]c3ncnc(N4CCOCC4)c23)c1	13.7% [at 57.1 µM] (inactive)	–	–
CC1=CC(=O)C2C(C)(C)CCC[C@]2(C)[C@H]1CC[C@H](C)CC(=O)O (stereo partly drawn)	2.15% (inactive)	–	–
O=C(/C=C/c1ccc(O)c(O)c1)OC[C@H]1O[C@@H](OC2CCCCC2O)[C@H](O)[C@@H](O)[C@@H]1O (stereo partly drawn)	-6.64% (inactive)	–	–
COc1cc(O)c(C(=O)O)c(CCc2ccccc2)c1	–	–	22.4 µM (active)
CC(C)c1ccc2c(c1)C(=O)CC1C(C)(C(=O)O)CCCC21C (stereo not drawn)	-16.7% (inactive)	–	–
CCOC(=O)C1=C(N)Oc2ccc(Cl)cc2C1C(C#N)C(=O)OCC (stereo not drawn)	-17.8% [at 57.1 µM] (inactive)	–	–
C/C=C1/[C@H](O[C@@H]2O[C@H](CO)[C@@H](O)[C@H](O)[C@H]2O)OC=C(C(=O)OC)[C@H]1CC(=O)OCCc1ccc(OC(=O)C[C@@H]2C(C(=O)OC)=CO[C@@H](O[C@@H]3O[C@H](CO)[C@@H](O)[C@H](O)[C@H]3O)/C2=C/C)cc1	11.8% [at 15.1 µM] (inactive)	–	–
C[C@@H]1O[C@@H](O[C@H]2[C@@H]3C=CO[C@@H](O[C@@H]4O[C@H](CO)[C@@H](O)[C@H](O)[C@H]4O)[C@@H]3[C@@]3(CO)O[C@@H]23)[C@H](OC(=O)/C=C/c2ccc(O)cc2)[C@H](O)[C@H]1O	5.08% [at 15.1 µM] (inactive)	–	–
